Read-out in test [1]: E-selectin (Homo sapiens) (UniProt P16581)
Put plainly: BSK_SAg_Eselectin: BioMAP Diversity Plus: SAg Assay for Eselectin Biomarker Activity (AID 2283091). The note with it: primary human HUVEC with PBMC; actives raise or lower the signal. The method, boiled down:
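Cell-surface E-selectin is read by ELISA at 24 h in the SAg co-culture of HUVEC and PBMC. Curves are fitted in both directions relative to DMSO. Parallel SRB total-protein staining tracks overt toxicity.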

Read-out in test [2]: Interleukin-8 (IL8), CXCL8 (gene 3576)
In words: BSK_SAg_IL8: BioMAP Diversity Plus: SAg Assay for Interleukin-8 (IL8) Biomarker Activity (AID 2283094). The note with it: primary human HUVEC with PBMC; actives raise or lower the signal. The method, boiled down: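 Human umbilical vein endothelial cells co-cultured with peripheral blood mononuclear cells; IL-8 measured by ELISA 24 h after chemical dosing. Bidirectional concentration-response fitting used DMSO as negative control and activity baseline.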

Test [3] can be described thus: BSK_SAg_Proliferation: Cell Proliferation Assessment in the BioMAP Diversity Plus: SAg Assay (AID 2283095).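 Also: relative cell number as total protein by SRB absorbance in sub-confluent culture.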 The note with it: primary human HUVEC with PBMC. In short, it runs like this: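 Human umbilical vein endothelial cells co-cultured with peripheral blood mononuclear cells; total protein measured by sulforhodamine B staining (0.1% SRB after 10% TCA fixation), absorbance at 560 nm, at 96 h. Bidirectional fit against DMSO baseline.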

Test [4] is described as follows: BSK_SAg_SRB: Viability Assessment in the BioMAP Diversity Plus: SAg Assay (AID 2283096).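 Also: cells read one day after compound addition; hits may be either gain or loss of signal compared with DMSO.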 The note with it: primary human HUVEC with PBMC. The method, boiled down:
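Endothelial/PBMC primary human co-culture; compound 24 h; fix 10% TCA, stain 0.1% SRB, A560; protein content as cytotoxicity proxy; bidirectional curve fit, DMSO = baseline.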

Read-out in test [5]: Monokine induced gamma interferon (MIG), CXCL9 (gene 4283)
Put plainly: BSK_SAg_MIG: BioMAP Diversity Plus: SAg Assay for Monokine induced gamma interferon (MIG) Biomarker Activity (AID 2283092). Conditions: primary human HUVEC with PBMC; actives raise or lower the signal. The method, boiled down:
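Endothelial cells and PBMC were co-cultured, exposed to test chemicals, and sampled 24 h later. MIG was measured by ELISA, and responses were fitted in both directions relative to DMSO.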

Test [6] addresses human CYP19A1, CYP19A1 (gene 1588) (UniProt P11511). Put plainly: NVS_ADME_hCYP19A1: NovaScreen (NVS) CYP450-related Enzyme Activity (ADME) Assay for human CYP19A1 (AID 2283098; active = hit-call score of the fitted dose curve at least 0.9, where 1 is the maximum;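 as to AC50: potency for inhibitors seen as loss of fluorescent enzyme signal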). In short, it runs like this:
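Cell-free enzyme assay with recombinant protein and a specific fluorogenic substrate, read by fluorescence intensity 0.5 h after dosing. Primary screen ran in duplicate at 10 uM; actives were retested in concentration series. Loss of signal versus acetonitrile baseline.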

The target in test [7] is human CYP1A2, CYP1A2 (gene 1544) (UniProt P05177). In words: NVS_ADME_hCYP1A2: NovaScreen (NVS) CYP450-related Enzyme Activity (ADME) Assay for human CYP1A2 (AID 2283102; active = hit-call score of the fitted dose curve at least 0.9, where 1 is the maximum;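 also: potency for inhibition since loss of fluorescence marks reduced CYP1A2 activity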). In short, it runs like this:
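Enzyme activity of insect-cell-expressed human CYP1A2 measured by fluorescence 0.5 h after compound addition, relative to acetonitrile. Compounds first tested in duplicate at 10 uM, actives followed up in concentration series.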

The target of test [8] is human CYP2C9, CYP2C9 (gene 1559) (UniProt P11712). Put plainly: NVS_ADME_hCYP2C9: NovaScreen (NVS) CYP450-related Enzyme Activity (ADME) Assay for human CYP2C9 (AID 2283108; active = hit-call score of the fitted dose curve at least 0.9, where 1 is the maximum). In short, it runs like this:
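Cell-free assay of recombinant human CYP2C9 produced in Sf9 cells, with enzyme activity read by fluorescence intensity 0.75 h after compound addition. Loss of signal versus an acetonitrile negative control indicates inhibition. Primary screen used 10 uM in duplicate; actives were retested in concentration series.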

For test [9], the target named is Cytochrome P450 2C19 (Homo sapiens) (UniProt P33261). In words: NVS_ADME_hCYP2C19: NovaScreen (NVS) CYP450-related Enzyme Activity (ADME) Assay for human CYP2C19 (AID 2283113; active = hit-call score of the fitted dose curve at least 0.9, where 1 is the maximum;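 as to AC50: potency for inhibition seen as loss of fluorescent signal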). In short, it runs like this: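 Compounds first screened in duplicate at 10 uM, then confirmed in concentration series. Insect-cell-expressed human CYP2C19 turned over a fluorogenic substrate, and fluorescence was read after 1 h. Inhibition taken as signal loss relative to acetonitrile.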

Test [10] addresses human CYP2B6, CYP2B6 (gene 1555) (UniProt P20813). Put plainly: NVS_ADME_hCYP2B6: NovaScreen (NVS) CYP450-related Enzyme Activity (ADME) Assay for human CYP2B6 (AID 2283101; active = hit-call score of the fitted dose curve at least 0.9, where 1 is the maximum). In short, it runs like this:
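Cell-free recombinant enzyme assay with a fluorogenic substrate; fluorescence intensity read 1 hour after dosing. Loss of signal relative to acetonitrile negative control indicates inhibition. Primary screen run in duplicate at 10 uM, actives then tested in concentration series.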

Test [11] deals with Cytochrome P450 3A4 (Homo sapiens) (UniProt P08684). Put plainly: NVS_ADME_hCYP3A4: NovaScreen (NVS) CYP450-related Enzyme Activity (ADME) Assay for human CYP3A4 (AID 2283110; active = hit-call score of the fitted dose curve at least 0.9, where 1 is the maximum). The method, boiled down: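 Cell-free assay using insect-cell-expressed human CYP3A4 with a fluorogenic substrate; fluorescence intensity was read 0.33 hour after dosing. Loss of signal relative to acetonitrile vehicle indicated inhibition. Primary single-concentration screen at 10 uM, in duplicate, then concentration series.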

Test [12] has as its target human CYP4F12, CYP4F12 (gene 66002) (UniProt Q9HCS2). Put plainly: NVS_ADME_hCYP4F12: NovaScreen (NVS) CYP450-related Enzyme Activity (ADME) Assay for human CYP4F12 (AID 2283111; active = hit-call score of the fitted dose curve at least 0.9, where 1 is the maximum). In short, it runs like this: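 Cell-free fluorescence assay of recombinant human CYP4F12 activity on a specific substrate, read 0.5 h after dosing. Primary screen in duplicate at 10 uM, then concentration series for actives; loss of signal fitted against acetonitrile negative control.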

The nature of test [13]: BSK_SAg_PBMCCytotoxicity: PBMC Cytotoxicity Assessment in the BioMAP Diversity Plus: SAg Assay (AID 2283093).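 Also: PBMC viability measured as Alamar Blue reduction fluorescence at 546/580 nm; fitted both ways against DMSO so a hit may be loss or gain of signal.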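 As to AC50: PBMC superantigen activated with SEB plus TSST-1 one hour after compound addition.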 The note with it: primary human HUVEC with PBMC. In short, it runs like this:
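Human umbilical vein endothelial cells co-cultured with PBMC; PBMC (75,000/well) pre-treated with compound 1 h, then activated with SEB and TSST-1 (20 ng/mL final each) for 90 h. Alamar Blue added 6 h, fluorescence 546/580 nm; bidirectional fit versus DMSO.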

For test [14], the target named is human CYP2D6, CYP2D6 (gene 1565) (UniProt P10635). In words: NVS_ADME_hCYP2D6: NovaScreen (NVS) CYP450-related Enzyme Activity (ADME) Assay for human CYP2D6 (AID 2283107; active = hit-call score of the fitted dose curve at least 0.9, where 1 is the maximum). In short, it runs like this: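 Fluorescence readout of recombinant CYP2D6 (insect-cell derived) activity after 1 h incubation with test chemical. Acetonitrile served as baseline, loss-of-signal direction. Single-concentration duplicate screening at 10 uM preceded concentration-response retesting.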

Test [15] addresses human CYP1A1, CYP1A1 (gene 1543) (UniProt P04798). In words: NVS_ADME_hCYP1A1: NovaScreen (NVS) CYP450-related Enzyme Activity (ADME) Assay for human CYP1A1 (AID 2283100; active = hit-call score of the fitted dose curve at least 0.9, where 1 is the maximum). The method, boiled down: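 Chemicals were first tested in duplicate at 10 uM, and those passing a 30% inhibition threshold were rerun as concentration series topping at 20 uM. Fluorescence read-out of recombinant enzyme turnover after 1 h, relative to acetonitrile.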

Test [16] concerns the target rat CYP2A2, Cyp2a2 (gene 24895) (UniProt P15149). In words: NVS_ADME_rCYP2A2: NovaScreen (NVS) CYP450-related Enzyme Activity (ADME) Assay for rat CYP2A2 (AID 2283116; active = hit-call score of the fitted dose curve at least 0.9, where 1 is the maximum). In short, it runs like this: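 Cell-free recombinant rat CYP2A2 activity with fluorogenic substrate, fluorescence read 0.2 h after dosing. Chemicals screened at 10 uM in duplicate, hits then run in concentration-response up to 20 uM; signal loss versus acetonitrile baseline.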

Test [17] deals with rat CYP2B1, gene 24300. Put plainly: NVS_ADME_rCYP2B1: NovaScreen (NVS) CYP450-related Enzyme Activity (ADME) Assay for rat CYP2B1 (AID 2283117; active = hit-call score of the fitted dose curve at least 0.9, where 1 is the maximum). In short, it runs like this:
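Recombinant rat CYP2B1 with fluorogenic substrate, read at 0.75 h. Primary screen in duplicate at 10 uM; compounds meeting threshold (e.g., 30% inhibition) re-run in concentration-response up to 20 uM. Fitted against acetonitrile control.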

Several values for one entry are separate records, joined by “and”; a condition that tells them apart may be missing. Identical values can stand only once. Results filed as inconclusive are left out. Some compounds were tested as several samples or in several runs, with calls that do not always agree. Activity calls are given as the source filed them. The calls were made as follows, unless noted: active = hit-call score of the fitted dose curve at least 0.9, where 1 is the maximum; inactive = score below 0.9.

17 compounds from PubChem BioAssay (EPA / NIEHS) can be followed below.

human CYP19A1, CYP19A1 (gene 1588), sequence (P11511 whole entry, looked up): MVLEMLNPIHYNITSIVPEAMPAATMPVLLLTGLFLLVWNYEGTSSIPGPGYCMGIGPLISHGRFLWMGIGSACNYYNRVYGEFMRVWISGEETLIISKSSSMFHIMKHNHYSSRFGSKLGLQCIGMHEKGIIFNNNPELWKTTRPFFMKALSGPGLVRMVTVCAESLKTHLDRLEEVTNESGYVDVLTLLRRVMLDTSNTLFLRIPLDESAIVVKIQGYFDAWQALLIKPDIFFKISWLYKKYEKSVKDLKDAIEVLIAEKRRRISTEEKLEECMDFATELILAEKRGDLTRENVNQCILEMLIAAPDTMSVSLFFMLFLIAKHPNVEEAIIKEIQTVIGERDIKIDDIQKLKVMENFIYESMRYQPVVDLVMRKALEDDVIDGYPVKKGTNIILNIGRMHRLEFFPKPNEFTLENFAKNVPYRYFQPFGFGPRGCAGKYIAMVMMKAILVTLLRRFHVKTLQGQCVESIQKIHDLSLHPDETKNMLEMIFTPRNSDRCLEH
E-selectin (Homo sapiens), sequence (P16581 whole entry, looked up): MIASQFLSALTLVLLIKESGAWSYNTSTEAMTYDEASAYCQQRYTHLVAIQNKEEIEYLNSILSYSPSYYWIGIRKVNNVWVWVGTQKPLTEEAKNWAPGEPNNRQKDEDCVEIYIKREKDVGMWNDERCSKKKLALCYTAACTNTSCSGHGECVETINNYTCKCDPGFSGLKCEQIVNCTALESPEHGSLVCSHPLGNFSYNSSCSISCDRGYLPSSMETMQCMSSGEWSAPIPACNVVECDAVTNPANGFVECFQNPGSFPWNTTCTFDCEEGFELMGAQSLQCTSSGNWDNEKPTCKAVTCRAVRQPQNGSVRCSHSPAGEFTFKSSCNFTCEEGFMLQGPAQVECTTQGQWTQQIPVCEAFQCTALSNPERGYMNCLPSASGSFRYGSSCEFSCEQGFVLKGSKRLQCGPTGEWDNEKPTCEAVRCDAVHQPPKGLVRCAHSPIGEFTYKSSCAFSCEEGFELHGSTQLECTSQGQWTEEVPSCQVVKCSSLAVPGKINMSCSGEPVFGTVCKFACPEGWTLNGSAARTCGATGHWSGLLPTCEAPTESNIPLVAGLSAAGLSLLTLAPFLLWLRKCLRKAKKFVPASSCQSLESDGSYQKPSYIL
human CYP2C9, CYP2C9 (gene 1559), sequence (P11712 whole entry, looked up): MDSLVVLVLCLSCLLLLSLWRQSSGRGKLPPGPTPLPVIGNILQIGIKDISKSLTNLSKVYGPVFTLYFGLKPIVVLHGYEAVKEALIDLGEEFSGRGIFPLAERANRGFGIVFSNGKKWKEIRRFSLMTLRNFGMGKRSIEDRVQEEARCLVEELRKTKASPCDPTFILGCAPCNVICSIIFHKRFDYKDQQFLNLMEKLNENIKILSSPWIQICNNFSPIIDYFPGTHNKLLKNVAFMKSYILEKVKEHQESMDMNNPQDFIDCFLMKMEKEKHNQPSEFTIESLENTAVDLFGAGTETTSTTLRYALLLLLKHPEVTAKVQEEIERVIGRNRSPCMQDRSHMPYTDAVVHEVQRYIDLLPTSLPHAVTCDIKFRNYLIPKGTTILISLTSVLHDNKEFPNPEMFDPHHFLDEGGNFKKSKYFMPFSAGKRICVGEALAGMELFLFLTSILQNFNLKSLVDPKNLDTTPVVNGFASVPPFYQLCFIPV
human CYP2B6, CYP2B6 (gene 1555), sequence (P20813 whole entry, looked up): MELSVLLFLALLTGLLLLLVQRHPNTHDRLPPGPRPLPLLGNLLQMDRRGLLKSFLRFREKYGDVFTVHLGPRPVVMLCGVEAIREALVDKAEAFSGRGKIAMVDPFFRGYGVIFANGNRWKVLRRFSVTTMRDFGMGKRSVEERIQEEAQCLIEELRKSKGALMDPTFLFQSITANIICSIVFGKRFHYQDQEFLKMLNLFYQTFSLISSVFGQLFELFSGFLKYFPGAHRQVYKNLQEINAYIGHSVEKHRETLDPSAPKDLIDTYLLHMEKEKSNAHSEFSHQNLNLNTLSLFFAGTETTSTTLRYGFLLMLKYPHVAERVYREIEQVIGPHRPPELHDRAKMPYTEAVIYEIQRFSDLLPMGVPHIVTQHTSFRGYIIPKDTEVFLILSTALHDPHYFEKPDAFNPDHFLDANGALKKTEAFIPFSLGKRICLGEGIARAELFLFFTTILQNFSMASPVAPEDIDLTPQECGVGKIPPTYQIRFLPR
human CYP1A1, CYP1A1 (gene 1543), sequence (P04798 whole entry, looked up): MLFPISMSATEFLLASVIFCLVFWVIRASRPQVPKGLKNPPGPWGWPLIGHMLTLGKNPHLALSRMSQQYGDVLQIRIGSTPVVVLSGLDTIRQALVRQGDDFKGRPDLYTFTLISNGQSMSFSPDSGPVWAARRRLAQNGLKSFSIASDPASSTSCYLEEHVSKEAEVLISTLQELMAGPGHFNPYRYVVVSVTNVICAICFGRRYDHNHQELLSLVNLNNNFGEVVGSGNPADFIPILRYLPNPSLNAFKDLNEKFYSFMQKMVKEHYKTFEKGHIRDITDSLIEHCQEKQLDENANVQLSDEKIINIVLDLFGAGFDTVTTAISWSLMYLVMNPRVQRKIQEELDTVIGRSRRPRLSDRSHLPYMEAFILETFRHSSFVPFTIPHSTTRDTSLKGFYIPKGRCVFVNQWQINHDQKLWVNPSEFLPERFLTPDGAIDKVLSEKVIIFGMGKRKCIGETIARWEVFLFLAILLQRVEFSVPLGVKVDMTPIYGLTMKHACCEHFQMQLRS
human CYP2D6, CYP2D6 (gene 1565), sequence (P10635 whole entry, looked up): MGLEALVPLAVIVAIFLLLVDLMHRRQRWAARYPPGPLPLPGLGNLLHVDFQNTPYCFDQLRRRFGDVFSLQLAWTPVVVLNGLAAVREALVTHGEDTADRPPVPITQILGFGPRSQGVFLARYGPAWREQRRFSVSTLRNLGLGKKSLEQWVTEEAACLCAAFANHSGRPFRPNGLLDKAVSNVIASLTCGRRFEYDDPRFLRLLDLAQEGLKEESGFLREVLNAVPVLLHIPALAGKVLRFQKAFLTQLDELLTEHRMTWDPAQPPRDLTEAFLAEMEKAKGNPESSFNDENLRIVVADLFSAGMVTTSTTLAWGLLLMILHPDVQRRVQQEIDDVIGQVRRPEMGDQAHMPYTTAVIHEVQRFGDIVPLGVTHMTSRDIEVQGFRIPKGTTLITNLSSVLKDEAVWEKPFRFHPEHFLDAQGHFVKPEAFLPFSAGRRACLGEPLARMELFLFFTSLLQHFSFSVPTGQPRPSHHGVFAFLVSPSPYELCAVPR
rat CYP2A2, Cyp2a2 (gene 24895), sequence (P15149 whole entry, looked up): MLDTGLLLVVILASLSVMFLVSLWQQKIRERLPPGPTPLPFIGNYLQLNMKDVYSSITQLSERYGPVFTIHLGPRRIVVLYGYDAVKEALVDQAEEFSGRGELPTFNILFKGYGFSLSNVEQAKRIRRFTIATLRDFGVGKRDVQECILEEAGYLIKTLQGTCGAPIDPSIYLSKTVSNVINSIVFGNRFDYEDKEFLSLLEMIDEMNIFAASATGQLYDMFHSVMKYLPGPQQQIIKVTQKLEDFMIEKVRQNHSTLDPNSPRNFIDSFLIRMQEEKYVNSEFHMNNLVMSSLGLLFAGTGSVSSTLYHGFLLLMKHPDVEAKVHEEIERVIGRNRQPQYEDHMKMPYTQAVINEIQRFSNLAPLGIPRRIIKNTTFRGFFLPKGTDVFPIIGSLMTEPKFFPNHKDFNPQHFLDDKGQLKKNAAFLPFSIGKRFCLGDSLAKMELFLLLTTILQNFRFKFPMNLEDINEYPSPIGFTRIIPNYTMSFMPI
human CYP1A2, CYP1A2 (gene 1544), sequence (P05177 whole entry, looked up): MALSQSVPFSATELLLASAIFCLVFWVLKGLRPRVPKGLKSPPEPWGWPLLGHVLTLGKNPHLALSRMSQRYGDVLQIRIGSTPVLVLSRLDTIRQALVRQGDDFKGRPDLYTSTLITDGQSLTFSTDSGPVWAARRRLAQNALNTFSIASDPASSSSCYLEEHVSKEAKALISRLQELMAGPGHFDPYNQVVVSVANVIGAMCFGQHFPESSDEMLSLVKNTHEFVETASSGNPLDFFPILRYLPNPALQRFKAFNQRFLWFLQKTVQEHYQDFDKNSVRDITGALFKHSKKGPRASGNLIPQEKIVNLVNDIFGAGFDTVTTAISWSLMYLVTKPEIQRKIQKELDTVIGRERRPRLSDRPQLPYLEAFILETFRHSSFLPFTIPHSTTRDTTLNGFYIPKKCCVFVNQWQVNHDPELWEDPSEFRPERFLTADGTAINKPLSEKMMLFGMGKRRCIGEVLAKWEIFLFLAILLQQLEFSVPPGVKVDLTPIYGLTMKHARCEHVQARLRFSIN
human CYP4F12, CYP4F12 (gene 66002), sequence (Q9HCS2 whole entry, looked up): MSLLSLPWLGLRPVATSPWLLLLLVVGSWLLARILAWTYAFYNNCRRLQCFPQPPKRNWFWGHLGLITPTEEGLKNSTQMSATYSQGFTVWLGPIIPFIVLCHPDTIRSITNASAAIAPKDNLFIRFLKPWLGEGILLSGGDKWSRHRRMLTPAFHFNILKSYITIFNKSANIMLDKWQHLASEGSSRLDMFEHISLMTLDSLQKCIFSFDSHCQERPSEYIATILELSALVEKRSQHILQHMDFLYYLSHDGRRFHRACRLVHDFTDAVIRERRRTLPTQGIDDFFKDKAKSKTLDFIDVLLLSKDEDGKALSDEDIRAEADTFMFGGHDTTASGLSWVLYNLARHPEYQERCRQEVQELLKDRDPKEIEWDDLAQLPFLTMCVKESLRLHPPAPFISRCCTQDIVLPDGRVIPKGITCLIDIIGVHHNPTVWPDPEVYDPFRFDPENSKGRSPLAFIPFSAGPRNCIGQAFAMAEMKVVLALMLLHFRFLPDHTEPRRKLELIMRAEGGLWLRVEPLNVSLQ

Consider `CN(C)c1nc(=O)n(C2CCCCC2)c(=O)n1C`, for which the outcome in test [1], in test [2], in test [3] and in [4] was inactive.

On to `O=NN(c1ccccc1)c1ccccc1`, for which the result in test [1], in test [2], in test [3] and in [4] was inactive.

`Oc1ccc(Cl)cc1Cl`: the result in test [1], in test [2], in test [3] and in [4] was inactive.

Turning to `Cc1ccccc1O`, the result in test [1], in test [2], in [3] and in test [4] was inactive.

In the case of `CC(C)(O)C(=O)Nc1ccc([N+](=O)[O-])c(C(F)(F)F)c1`, the outcome in [5], in test [2], in test [3], in [4], in test [6] and in test [8] was inactive. The AC50 (as a rule, the midpoint of the concentration-response curve, whichever way the signal moves) in test [6] is 6.99 µM (active) and 5.59 µM (active); in test [7], 3.38 µM (active); in [9], 3.49 µM (active).

As to `Oc1ccc(C(c2ccc(O)cc2)(C(F)(F)F)C(F)(F)F)cc1`, the AC50 in [1] was 19.8 µM (active); in [2] it was 18.1 µM (active); in test [4] it was 22.6 µM (active); in test [6], 7.19 µM (active); in test [10] it was 4.71 µM (active); in [8], 0.406 µM (active). Further, the AC50 in [11] was 7.65 µM (active); in [12], 3.97 µM (active); in [9], 0.145 µM (active).

For `Cc1cc(O)ccc1Cl`, the result in [1], in [2], in test [3] and in [4] was inactive.

Take `O=C(N[C@H]1CN2CCC1CC2)c1cc2ccoc2cn1`: the result in test [1], in [13], in test [2], in test [3] and in test [4] was inactive. The AC50 in [14] is 2.09 µM (active).

Consider `Clc1ccc(C(c2ccccc2Cl)C(Cl)(Cl)Cl)cc1` (stereo unspecified), for which the AC50 in test [1] is 24.7 µM (active); in [13], 8.98 µM (active); in test [2], 13.5 µM (active); in test [3], 6.64 µM (active); in [4], 12.7 µM (active); in test [15] it was 5.21 µM (active).

As for `CC1=C2C[C@H]3[C@@H](CC=C4C[C@@H](O)CC[C@@]43C)[C@@H]2CC[C@]12O[C@@H]1C[C@H](C)CN[C@H]1[C@H]2C`, the result in test [1], in test [2], in [3] and in test [4] was inactive.

Consider `ClC1=C(Cl)[C@]2(Cl)[C@@H]3[C@H]4C[C@H]([C@@H]5O[C@H]45)[C@@H]3[C@@]1(Cl)C2(Cl)Cl`, for which the AC50 was 5.87 µM (active) in test [1]; 5.53 µM (active) in test [13]; 7.7 µM (active) in test [3]; 8.56 µM (active) in [4]; 4.45 µM (active) in test [10]. For the same compound, in test [2], the outcome was inactive.

Take `COS(=O)(=O)OC`: the result in [1], in test [2], in [3] and in test [4] was inactive.

Regarding `CCC(C)c1cc([N+](=O)[O-])cc([N+](=O)[O-])c1O` (stereo unspecified), the half-maximal activity concentration (AC50) in test [1] was 14.2 µM (active); in test [13], 5.36 µM (active); in test [2], 8.89 µM (active); in test [3], 19.6 µM (active); in test [4] it was 18 µM (active); in [9], 15.2 µM (active).

As for `CO/C=C(/C(=O)OC)c1ccccc1COc1cccc(C(F)(F)F)n1`, the AC50 was 6.75 µM (active) in test [1]; 5.66 µM (active) in test [2]; 4.57 µM (active) in test [3]; 9.02 µM (active) in test [4]; 6.85 µM (active) in test [8]; 1 µM (active) in test [9]. Further, the compound was called inactive in test [15] and in test [14].

With `C=CC(=O)NCNC(=O)C=C`, the result in [1], in [2], in test [3] and in test [4] was inactive.

Turning to `ClC(Cl)=C(c1ccc(Cl)cc1)c1ccc(Cl)cc1`, the AC50 in test [1] was 32.2 µM (active); in test [13] it was 15.4 µM (active); in [2], 34.6 µM (active); in [3], 18.4 µM (active); in [4], 32 µM (active). The outcome in test [10], in test [9], in [16] and in [17] was inactive.

Regarding `CN(C)CCO`, the result in test [1], in [2], in test [3], in test [4] and in test [9] was inactive.
